Compound activity: PubChem, several laboratories
A selection: hits, their analogues and other compounds. The true share with any hit is near 27%.
EphB4 antag = EphB4-ephrin-B2 interaction antagonists, primary screen, biochemical, TNYL-RAW peptide probe, fluorescence polarization; actives 0.15% (n = 97,000); AID 720, 2007; Ephrin type-B receptor 4 (Homo sapiens), P54760; EphB4 LBD / TNYL-RAW-Alexa532 peptide; inhibition, % at 7 µM;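 active = inhibition above the screen-wide mean inhibition plus 3 SD, cut at about 15% in these data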
CYP2C9 act = human CYP2C9 activators, primary screen, biochemical, luminescence. recombinant CYP2C9, luciferin-H conversion; stronger effect = higher value; factor 1 = untreated enzyme, 0 = blocked. activation factor at 5 µM. actives 1.4% (n = 96,000). AID 1024, 2008;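 active = activation factor of 2 or more for CYP2C9 at a 5 µM dose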
CYP2C9 inh = blockers of cytochrome P450 2C9 activity – biochemical, luminescence, ADME assay, primary screen | AID 777, 2007 | actives 20% (n = 96,000) | CYP2C9 Supersomes, luciferin-H conversion | P11712 | inhibition, % at 5 µM;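 active = blocking of liver enzyme CYP2C9 beyond about 50% at 5 µM, limit read from the data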
CYP2C19 inh = blockers of cytochrome P450 2C19 activity – biochemical, luminescence, ADME assay, primary screen. P33261. CYP2C19 Supersomes, luciferin-H EGE luminescence, 30 min. inhibition, % at 5 µM. actives 21% (n = 96,000);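 active = CYP2C19 inhibition above a set limit at 5 µM in the primary screen, cut at about 50% in these data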
Target sequence (P33261 whole entry, looked up): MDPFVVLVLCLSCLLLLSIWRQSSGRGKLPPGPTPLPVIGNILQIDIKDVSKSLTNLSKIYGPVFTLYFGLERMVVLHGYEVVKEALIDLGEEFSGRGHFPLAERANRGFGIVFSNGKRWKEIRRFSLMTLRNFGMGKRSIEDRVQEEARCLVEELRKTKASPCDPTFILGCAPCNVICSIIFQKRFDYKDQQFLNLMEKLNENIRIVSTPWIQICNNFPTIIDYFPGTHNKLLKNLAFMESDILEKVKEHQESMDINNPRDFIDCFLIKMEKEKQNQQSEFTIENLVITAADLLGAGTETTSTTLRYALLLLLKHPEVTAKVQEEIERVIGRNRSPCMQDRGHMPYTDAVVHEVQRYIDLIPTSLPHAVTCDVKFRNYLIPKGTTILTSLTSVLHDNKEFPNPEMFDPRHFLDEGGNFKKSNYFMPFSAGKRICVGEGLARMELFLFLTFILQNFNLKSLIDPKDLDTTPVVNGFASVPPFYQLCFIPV
CYP2C19 activ = human CYP2C19 activators, primary screen, biochemical, luminescence | Cytochrome P450 2C19 (Homo sapiens), P33261 | recombinant CYP2C19, luciferin-H EGE luminescence; stronger effect = higher value; 0 = fully inhibited enzyme, 1 = untreated enzyme | activation factor at 5 µM | 96,000 tested, under 10 active;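 active = activation factor of at least 2 at 5 µM in the primary screen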
A number is an active result; - = inactive; . = not tested or not shown.

SMILES	EphB4 antag	CYP2C9 act	CYP2C9 inh	CYP2C19 inh	CYP2C19 activ
CCN1N=C(c2ccccc2)Cn2c1nc1ccccc12	-	-	69	58	-
COc1ccccc1N1CCN(S(=O)(=O)c2ccc3c4c(cccc24)C(=O)N3C)CC1	-	-	71.8	64.4	-
O=C(CCn1[nH]c(=O)c2ccccc2c1=O)NCCO	-	-	-	-	-
O=C(/C=C/Nc1ccccc1)c1ccccc1	-	-	-	54.8	-
CCCCN(C)C(=O)c1ccc(S(=O)(=O)N2CCOCC2)cc1	-	-	-	-	-
O=C(Nc1ccccc1F)c1cc2nc(C(F)F)cc(C(F)F)n2n1	-	.	.	.	.
CN1CC(c2ccccc2)C2(SC(=S)N(Cc3ccco3)C2=O)C12C(=O)Nc1ccccc12 (stereo not drawn)	-	-	95.3	95.6	-
N=c1c(C(=O)NCc2ccco2)cc2c(=O)n3ccccc3nc2n1CC1CCCO1 (stereo not drawn)	-	.	.	.	.
COc1ccc(C2=NOC(C(=O)Nc3cc(Br)ccc3O)C2)cc1OC (stereo not drawn)	-	-	-	-	-
CC(=O)C(Sc1nn(C)c(=S)s1)C(=O)Nc1ccccc1 (stereo not drawn)	-	-	96	-	-
CCCCC(c1nnnn1CS(=O)(=O)c1ccc(C)cc1)N1CCN(c2ccccc2)CC1 (stereo not drawn)	-	-	69	65	-
COc1ccc(C2=NOC(C(=O)NCc3cccs3)C2)cc1 (stereo not drawn)	-	-	-	-	-
CSc1nc(N)nc(SCCS(=O)(=O)c2ccc(Cl)cc2)c1C#N	-	.	.	.	.
C/C(=N\NC(=O)c1c(Br)c(C)nn1C)c1ccc(NC(=O)C(C)Oc2ccc(Cl)cc2C)cc1 (stereo not drawn)	-	-	-	-	-
C=CCCC(=O)Nc1nc(C)c(-c2csc(Nc3cc(OC)ccc3OC)n2)s1	-	-	51.6	-	-
CCCC(c1nnnn1C(C)(C)CC)N(Cc1ccco1)Cc1cc2ccc(OC)cc2[nH]c1=O (stereo not drawn)	-	-	-	-	-
CCOC(=O)N1CCN(Cc2nc(N)nc(Nc3ccc(Oc4ccccc4)cc3)n2)CC1	-	-	81	-	-
CC1CCCC(C)N1C(=O)Nc1cccc(Cl)c1 (stereo not drawn)	-	-	-	-	-
C=CCSC1=C(C#N)C(c2ccccc2C)CC(=O)N1 (stereo not drawn)	-	-	-	-	-
CCOC(=O)c1cccc(NC(=O)Cn2c(CC(=O)N3CCCC3)nc3ccccc32)c1	-	-	88	-	-
CCCn1c2ccccc2c2nnc(SCC(=O)Nc3nnc(CC(=O)OCC)s3)nc21	-	-	98	95	-
Fc1ccccc1Nc1nc2ccccc2n2nnnc12	-	-	-	-	-
COC(=O)c1c(C)oc(C)c(C(=O)OC)c1=O	-	-	-	-	-
O=C1CC(c2c[nH]c3ccccc23)C(=O)N1c1ccccc1 (stereo not drawn)	-	.	.	.	.
COc1ccccc1NC(=O)Cn1c(CN2CCCCC2)nc2ccccc2c1=O	-	-	-	-	-
SMILES	EphB4 antag	CYP2C9 act	CYP2C9 inh	CYP2C19 inh	CYP2C19 activ
C=CCn1c(C(CCC(C)C)CC(C)(C)O)n[nH]c1=S (stereo not drawn)	-	-	-	73	-
CCOC(=O)c1ccc(S(=O)(=O)NC2CCCCCCC2)n1C	-	-	85	53	-
CCOc1cc(C#N)c(NC(=O)c2ccco2)cc1OCC	-	-	-	-	-
COCc1cc(=O)n2c([nH]c3ccccc32)c1C#N	-	-	-	-	-
C=C(c1ccc(O)cc1)c1ccc(O)cc1	-	-	98.2	96.0	-
O=C1c2ccccc2C(=O)N1CC1c2ccccc2CCN1C(=O)N1CCOCC1 (stereo not drawn)	-	-	-	-	-
CCNc1oc(COc2ccccc2F)nc1C#N	-	-	-	96.1	-
O=C(N1CCN(Cc2ccc3c(c2)OCO3)CC1)C12CC3CC(CC(C3)C1)C2	.	-	50.0	65.7	-
CN1CCN(/C=N/c2c(C#N)cnn2-c2ccccc2)CC1	-	-	-	-	-
O=c1nc(N2CCCCCC2)nc(N2CCCCCC2)[nH]1	-	-	-	-	-
CCN(Cc1ccccc1)C(=O)C1CCC(CNc2c(N3CCOCC3)c(=O)c2=O)CC1 (stereo not drawn)	-	-	-	-	-
O=C1CC(N(C(=O)c2ccco2)c2ccc(F)cc2)C(=O)N1c1ccc(F)cc1 (stereo not drawn)	-	-	-	-	-
O=C(Nc1ccc(N2CCOCC2)c(Cl)c1)c1ccc(F)cc1	-	.	.	.	.
Cc1ccc2c(c1)C1CN(C)CCC1N2CC(=O)N(C)c1ccccc1 (stereo not drawn)	.	-	-	-	-
C=CCNc1oc(Cc2cccc3ccccc23)nc1C#N	-	-	64.7	99.6	-
Cn1c(=O)c2c(nc(CN3CCN(Cc4ccccc4)CC3)n2Cc2ccccc2)n(C)c1=O	.	-	-	-	-
CC(/C=C/c1ccc(Cl)o1)=C\C(=O)O	-	-	-	-	-
O=C(O)CCc1ccc(-c2ccc(Br)cc2)n1Cc1ccco1	-	-	-	-	-
O=C(Nc1nc2ccccc2[nH]1)C1CC(=O)N(c2ccc3c(c2)OCCO3)C1 (stereo not drawn)	-	-	62	59	-
COC(=O)c1cnn(C(=O)c2cc(OC)ccc2Br)c1N	-	2	-	-	-
Cc1ccc(-n2nc(C)c3c(-c4cccs4)c(C#N)c(N)nc32)cc1	-	-	-	-	-
Cc1ccc(N2C(=O)CC2(C#N)c2ccc(OCc3ccccc3)cc2)cc1 (stereo not drawn)	-	-	62	-	-
CCOC(=O)CSC1=C(C#N)C(c2ccc(C)cc2)C(C(=O)OC)C(=O)N1 (stereo not drawn)	-	-	-	54	-
CCCCN1C(=O)/C(=C2\SC(N3CCCCC3)=NC2=O)c2ccccc21	-	-	90	53	-
COc1ccc(C(=O)COC(=O)CCN=C2NS(=O)(=O)c3ccccc32)cc1OC	-	-	-	74.0	-
SMILES	EphB4 antag	CYP2C9 act	CYP2C9 inh	CYP2C19 inh	CYP2C19 activ
CC1=CC(C)(C)Nc2ccc(OC(=O)C(Cc3ccccc3)N3C(=O)c4ccccc4C3=O)cc21 (stereo not drawn)	-	-	56	-	-
CC1CCCCC1NC(=O)COC(=O)c1ccc(N(C)C)cc1 (stereo not drawn)	-	-	-	91	-
COc1c(C)cc(S(=O)(=O)NC2CC(C)(C)NC(C)(C)C2)c(C)c1C	-	.	.	.	.
CCOC(=O)CSc1nc2ccccc2c(=O)n1CC1CCCO1 (stereo not drawn)	-	-	-	-	-
CCOc1nc(Nc2ccc(F)cc2)nc(N2CCN(c3ccc(OC)cc3)CC2)n1	-	-	-	-	-
O=C(CN1C(=O)C2(OCCCO2)c2ccccc21)NCc1ccccc1	.	-	-	64	-
Cc1cc(C)n(C(=O)CNC(=O)C(c2ccccc2)c2ccccc2)n1	-	.	.	.	.
CCCc1nnc(NC(=O)Cn2c(=O)sc3ccccc32)s1	-	-	74.8	64.0	-
COc1ccc(CN(Cc2nc3ccccc3c(=O)[nH]2)C(=O)C(C)(C)C)cc1	-	-	-	-	-
Cc1ccc(-n2ncc(C#N)c2/N=C/N2CCCCCC2)cc1	.	-	90.7	96.6	-
COc1ccc(C2(O)CC3CCC(C2)N3c2cc(C)nc(-c3ccccc3)n2)cc1 (stereo not drawn)	-	-	92.6	53.2	-
Cc1ccc2c(c1)cc(CN(Cc1cccnc1)C(=O)NCc1ccccc1)c1nnnn12	-	-	65	90	-
